Data taken from PubChem BioAssay (EPA / NIEHS).
Where “and” joins values, the source holds several entries; their conditions need not be identical. Identical values can stand only once. Calls of active or inactive are those of the source. The calls were made as follows: active = hit-call score of the fitted dose curve at least 0.9, where 1 is the maximum; inactive = score below 0.9.

read-out: KRT18 (gene 3875); assay: BSK_BF4T_Keratin818: BioMAP Diversity Plus: BF4T Assay for Keratin 818 Biomarker Activity (AID 2284266); settings: primary human bronchial epithelial cells with fibroblasts
Procedure: BSK_BF4T is a cell-based, multiplexed-readout assay that uses bronchial epithelial cells and dermal fibroblasts, a human vascular primary cell, with measurements taken at 24 hours after chemical dosing in a microplate: 96-well plate.BSK_BF4T_Keratin818 is an assay component measured in the BSK_BF4T assay. It measures Keratin 8/18 antibody related to regulation of gene expression using ELISA technology.Data from the assay component BSK_BF4T_Keratin818 was analyzed at the endpoint, BSK_BF4T_Keratin818, in the positive analysis fitting direction relative to DMSO as the negative control and baseline of activity. Using a type of binding reporter, gain or loss-of-signal activity can be used to understand protein changes. To generalize the intended target to other relatable targets, this assay endpoint is annotated to the 'cell adhesion molecules' intended target family, where the subfamily is 'keratin'.
The levels of cell surface (or secreted, indicated by the prefix "s") biomarker endpoints were measured by ELISA. Overt cytotoxicity to cells in confluent adherent cultures (all systems other than the BT system) was assessed by measuring total protein levels using sulforhodamine B (SRB) staining in parallel cultures at the time of biomarker measurements, indicated as SRB endpoints. For proliferation assays for adherent cell types, individual cell types are cultured at sub-confluence and relative cell numbers quantified by SRB staining at time points optimized for each system (48 h: 3C and CASM3C systems; 72 h: BT and HDF3CGF systems; 96 h: SAg system). SRB was performed by staining cells with 0.1% SRB after fixation with 10% TCA and reading wells at 560 nm.Viability and proliferation of PBMC (T cells) was quantified by Alamar Blue reduction for the SAg and BT systems. For PBMC viability (referred to as PBMC Cytotoxicity within the assay endpoint names), cells were plated (75,000/well in a 96-well plate) and then chemical samples added for 1 h before addition of activators, SEB and TSST-1 (20 ng/mL final concentration each). Cells were incubated for 90 h. Then, Alamar Blue (20 uL/well) (Invitrogen, Cat DAL1100) was added for 6 h, and the plates were read with a fluorescence microplate reader at 546/580 nm (excitation/emission). For PBMC proliferation, cells were plated and activated as above but incubated for only 16 h prior to addition of Alamar Blue. Plates were read after 6 h.

| SMILES | outcome | AC50 |
| --- | --- | --- |
| C=CC(=O)OCCC(F)(F)C(F)(F)C(F)(F)C(F)(F)C(F)(F)C(F)(F)C(F)(F)C(F)(F)F | inactive |  |
| O=P(O)(O)CCC(F)(F)C(F)(F)C(F)(F)C(F)(F)C(F)(F)C(F)(F)F | inactive |  |
| CN(CCO)S(=O)(=O)C(F)(F)C(F)(F)C(F)(F)C(F)(F)C(F)(F)C(F)(F)C(F)(F)C(F)(F)F | inactive |  |
| OCC(F)(F)C(F)(F)C(F)(F)C(F)(F)C(F)(F)C(F)(F)C(F)(F)C(F)(F)C(F)(F)C(F)(F)C(F)(F)F | inactive |  |
| O=C(O)CCC(F)(F)C(F)(F)C(F)(F)C(F)(F)C(F)(F)C(F)(F)F | inactive |  |
| O=S(=O)(O)C(F)(F)C(F)(F)C(F)(F)C(F)(F)C(F)(F)C(F)(F)C(F)(F)C(F)(F)C(F)(F)C(F)(F)F | inactive |  |
| O=C(CC(=O)C(F)(F)C(F)(F)C(F)(F)F)c1cccs1 |  | 23.1 µM (active) and 28 µM (active) |
| CN(Cc1cnc2nc(N)nc(N)c2n1)c1ccc(C(=O)N[C@@H](CCC(=O)O)C(=O)O)cc1 | inactive |  |
| O=C(O)C(F)(F)OC(F)(F)C(F)(F)OC(F)(F)C(F)(F)OC(F)(F)C(F)(F)C(F)(F)C(F)(F)F |  | 14.6 µM (active) and 7.97 µM (active) |
| O=C(O)CCC(F)(F)C(F)(F)C(F)(F)C(F)(F)C(F)(F)F | inactive |  |
| O=P(O)(O)CCC(F)(F)C(F)(F)C(F)(F)C(F)(F)C(F)(F)C(F)(F)C(F)(F)C(F)(F)F | inactive |  |
